Structures are written as SMILES. The panel holds about 83,000 compounds, 20% with a hit somewhere; the sample as a whole holds those more often.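 Note: values are percent growth. 100 is the growth of untreated cells, values between 100 and 0 indicate rising inhibition; between -100 and 0 indicates cell death.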 The source made the active and inactive calls. The calls were made as follows: active = growth percent below 10; inactive = the rest.

The subject of this test is U251 CNS. Briefly: NCI-60 one-dose screen, 48 h (100 = growth as untreated, 0 = no growth, -100 = all killed). Particulars: 10 µM unless noted.
As to `CCOC(=O)c1cnc2ccc(Br)cc2c1Nc1cccc(S(N)(=O)=O)c1`, the growth is 91.9% (inactive). Consider `CCCCC(CCCCCC(CCCC)C1NC(C)Cc2cc(OC)c(OC)cc21)C1NC(C)Cc2cc(OC)c(OC)cc21` (configuration not stated), for which the growth was -94.7% (active). The result for `O=C(N=c1n(-c2ccccc2)nc2n1CCN2C1=NCCN1C(=O)c1ccc(Cl)cc1)c1ccc(Cl)cc1` reads 72.8% (inactive); that for `O=C(OCc1ccc2c(Cl)cc(Cl)c(O)c2n1)N1CCN(C(=O)c2cc3cc(F)ccc3[nH]2)CC1`, 8.06% (active); that for `CC1=C/C(=C(\c2cc(C)c(O)c(C(=O)O)c2)c2c(Cl)cccc2Cl)C=C(C(=O)O)C1=O`, 104% (inactive). The same measure for `COc1ccc(C(=O)CCC(=O)O)cc1`: 83.1% (inactive). The result for `CCN(CC)c1ccc(/C=C/C=C2\NC(=O)NC2=O)cc1` reads 29.1% (inactive); that for `COc1cc(NCc2ccccc2O)c2ncccc2c1`, 98.9% (inactive); that for `O=C(Oc1ccc(Cl)cc1[N+](=O)[O-])Oc1ccc(Cl)cc1[N+](=O)[O-]`, 99% (inactive). On to `COc1ccc(-c2cc(-c3ccc(OC)c(OC)c3)nc(SCCCCCC(=O)NO)n2)cc1`, for which the growth is 38.3% (inactive). The result for `O=C(NCCCNC(=O)OCc1ccc2cccc(O)c2n1)OCc1ccc2cccc(O)c2n1` reads 39.8% (inactive). The result for `CCCCNC(=O)NS(=O)(=O)Cc1ccccc1` reads 96.4% (inactive); that for `Nc1cccc2c1C(=O)c1cccc(NC(=O)c3ccccc3)c1C2=O`, 22.9% (inactive); that for `Cc1cc(NN=C(c2ccc(O)cc2)c2ccc(O)cc2)c([N+](=O)[O-])cc1[N+](=O)[O-]`, 49.4% (inactive). In the case of `CC1(C(=O)O)CCC(N)(C(=O)O)C1(C)C` (configuration not stated), the growth was 105% (inactive).

On to `O=C(Nc1cccc(F)c1)c1cc(=O)[nH]c2cc(Br)ccc12`, for which the growth was 36% (inactive). The result for `N#Cc1c(Cl)nc(SCC2CO2)nc1-c1ccccc1` (configuration not stated) reads 104% (inactive); that for `CC1Cc2c(Cl)ncnc2N(C)c2ccc(Cl)cc21` (configuration not stated), 18.8% (inactive); that for `CCCc1cc2cc(-n3nc(C)c4c3CC(C)(C)CC4=O)cc(NC3CCSCC3)c2c(=O)[nH]1`, 72.3% (inactive).

For the compound `O=C(O)c1cn(C2CC2)c2cc(N3CCN(Cc4cc(Cl)ccc4O)CC3)c(F)cc2c1=O`, the growth is 36.6% (inactive). The result for `COc1ccc2nc3cc(Cl)ccc3c(Nc3ccc(O)c(CN4CCCC4)c3)c2c1` reads 0.559% (active); that for `COc1ccc(C(=O)c2nccc3cc(OC)c(OC)cc23)cc1OC`, 98.6% (inactive); that for `CC1Cc2c(Cl)ncnc2N(C)c2ccc(O)cc21` (configuration not stated), 36% (inactive). Consider `COc1ccc(-c2cc(-c3ccccc3)nc(NCCNc3ccnc4cc(Cl)ccc34)n2)cc1`, for which the growth is -84.3% (active).

`Cn1cc(-c2noc(C(=O)c3cn(C)c4ncc(Br)cc34)n2)c2ccccc21`: the growth was 93.8% (inactive).

Consider `O=C1CN(Cc2ccc(C(=O)NO)cc2)C(=O)[C@@H](Cc2ccccc2)N1`, for which the growth is 92.4% (inactive).

In the case of `O=C1/C(=C/c2ccc(OCc3ccccc3)cc2)Oc2cc(OCCN3CCCCC3)ccc21`, the growth is 69.8% (inactive). With `COC(=O)[C@@H](NC(=O)NC(=O)NC(=O)CI)C(C)C`, the growth was 100% (inactive). The result for `c1ccc2c(c1)CN(CCCN1CCOCC1)C2` reads 97.8% (inactive).

Take `Clc1ccccc1/C=N\Nc1ccccn1`: the growth is 95.4% (inactive). The same measure for `CN(C)CCCNc1nc(-c2cccc(C(Cl)(Cl)Cl)c2)nc(C(Cl)(Cl)Cl)n1`: 105% (inactive). For the compound `CC1(C)CC[C@]2(C(N)=O)CC[C@]3(C)C(=CC[C@@H]4[C@@]5(C)C/C(=C/c6ccncc6)C(=O)C(C)(C)[C@@H]5CC[C@]43C)[C@@H]2C1`, the growth is -81.1% [100 µM] (active).

Regarding `COc1ccc(N(c2nc(-c3ccc([N+](=O)[O-])cc3)cs2)C(C)C)cc1`, the growth was 90.3% (inactive). The same measure for `CCOc1ccc(/C=C(\C#N)c2cc3ccccc3[nH]2)cc1`: 41.7% (inactive); for `c1coc2occoc=2o1`: 101% (inactive); for `COc1cc2c(c(OC)c1)C1c3cc(OC)ccc3NC(=O)N1CC2` (configuration not stated): 74.9% (inactive). With `CCC(C)[C@H](NC(=O)NC(=O)NC(=O)CI)C(=O)OC` (some centres not stated), the growth was 93.2% (inactive).

The record behind these values is PubChem BioAssay (NCI).
